DT40 TDP1 CPT: growth inhibition of DT40 Tdp1-/-;hTDP1 cells with camptothecin (screen for TDP1 inhibitors); actives 12% (n = 420,000); AID 686979; chicken DT40 Tdp1-/-;hTDP1 cells + 20 nM CPT, ATP luminescence, 48 h; Potency, µM (series often up to 46.2 µM), hits mostly inhibitors; further: nearly all actives have a fitted effect of over 55% in size
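Chicken DT40 Tdp1-/- cells stably complemented with human TDP1 were seeded at 400 cells/well in medium containing 20 nM camptothecin, exposed to pin-transferred compounds, and grown at 37 °C for at least 48 hr. Viability was read as ATP luminescence.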
VP16 counter: counter-screen for ROR gamma inhibitors: Gal4-VP16 reporter | Drosophila S2 Gal4-VP16 UAS-luciferase, luminescence, 20 h | Potency, µM (doses to about 53.6 µM), hits mostly inhibitors | actives 3.5% (n = 310,000);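 further: Gal4-VP16 expression switched on by copper sulfate through the metallothionein promoter; nearly all actives have a fitted effect of over 50% in size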
TDP1 inh: TDP1 (human) enzyme inhibition | actives 0.28% (n = 350,000) | Potency, µM (series often up to 130 µM), usual class: inhibitors | recombinant TDP1, AlphaScreen DNA substrate cleavage | AID 485290; further: nearly all actives have a fitted effect of over 40% in size
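AlphaScreen read-out: signal falls as enzyme removes the 3' tyrosine-FITC from a 5'-biotinylated DNA oligo (15 nM, 5 min, RT). Enzyme was E. coli-made recombinant Tdp1 at 1 nM, exposed to compound for 15 min beforehand; beads 10 ug/ml, 10 min.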
TDP1 cell noCPT: qHTS for Inhibitors of human tyrosyl-DNA phosphodiesterase 1 (TDP1): qHTS in cells in absence of CPT | Potency, µM (titrated, usually from 46.2 µM), usual class: inhibitors | DT40 Tdp1-/- hTDP1 cells, no CPT, ATP luminescence, 48 h | AID 686978, 2013 | actives 15% (n = 420,000); further: nearly all actives have a fitted effect of over 55% in size
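Stably hTDP1-transfected Tdp1-null chicken DT40 cells were treated with library compounds minus camptothecin and grown for at least 48 hr at 37 °C, after which cellular ATP was quantified by luminescence.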
RORgamma inh: inhibitors of mouse ROR gamma transcriptional activity. P51450. Drosophila S2 Gal4-RORgamma UAS-luciferase reporter, 20 h. Potency, µM (top dose mostly 53.6 µM), usual class: inhibitors. actives 5.4% (n = 310,000). AID 2551; further: nearly all actives have a fitted effect of over 60% in size
Target sequence (P51450 whole entry, looked up, the tested form may be a part): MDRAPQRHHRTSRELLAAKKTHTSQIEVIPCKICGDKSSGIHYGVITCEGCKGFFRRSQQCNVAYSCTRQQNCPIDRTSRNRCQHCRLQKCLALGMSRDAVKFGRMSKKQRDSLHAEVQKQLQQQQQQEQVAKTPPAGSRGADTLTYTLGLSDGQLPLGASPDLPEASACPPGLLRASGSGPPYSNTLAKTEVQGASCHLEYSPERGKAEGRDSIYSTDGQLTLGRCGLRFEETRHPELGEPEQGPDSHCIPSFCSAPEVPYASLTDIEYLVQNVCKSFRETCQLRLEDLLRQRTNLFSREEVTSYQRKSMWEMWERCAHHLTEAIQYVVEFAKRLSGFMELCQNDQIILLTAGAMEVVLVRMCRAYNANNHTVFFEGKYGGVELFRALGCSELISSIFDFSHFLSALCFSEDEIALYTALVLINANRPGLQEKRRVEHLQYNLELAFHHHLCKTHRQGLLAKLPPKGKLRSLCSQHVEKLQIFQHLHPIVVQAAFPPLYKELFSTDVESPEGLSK
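Compounds are pin-transferred onto Drosophila Schneider cells expressing a copper-inducible Gal4–ROR gamma transactivation domain fusion. After 1 hr, copper sulfate is added to 700 uM final; luciferase is read 20 hr later.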
A number is an active result; i = inactive; ? = inconclusive; nt = not tested or not shown; [ ] = another dose, or the depositor's remark. In the library only some 19% were active in any assay of this set; here they are far more common. The call rests on the fitted dose curve; in most records, active means well fitted curve in the direction sought with a large enough effect; inconclusive means small, poorly fitted or top-dose-only effect, or another doubt; inactive means no such curve, though single readings can be large; an effect the other way counts as inactive or inconclusive.

SMILES | DT40 TDP1 CPT | VP16 counter | TDP1 inh | TDP1 cell noCPT | RORgamma inh
COc1ccc(CN2C[C@@H](CO)O[C@@H](n3cnc4c(N5CCN(CCO)CC5)ncnc43)C2)cc1 | ? | nt | nt | i | nt
CC(C)(C)NC(=O)COC(=O)c1ccc(NC(=O)CC#N)cc1 | 1.5µM | i | i | i | i
O=C(N/C=N/OCc1ccc(Cl)cc1Cl)NOCc1ncc(C(F)(F)F)cc1Cl | ? | i | i | 15µM | i
COc1ccccc1N=C1NC(=O)/C(=C/c2ccc(N(C)C)cc2)S1 | 2.06µM | ? | i | 1.84µM | ?
O=C(Nc1nc2ccccc2[nH]1)c1cccc(S(=O)(=O)N2CCOCC2)c1 | i | ? | i | i | 8.9µM
O=C(c1ccncc1)N1CCC2(CC1)CCN(c1cccc(-c3ccccc3)c1)CC2 | ? | i | nt | ? | i
O=c1[nH][nH]c2c1[C@@H](c1ccc(F)cc1)O[C@H](CCOCc1ccccc1)C2 | i | nt | nt | i | nt
Cc1ccc(Cn2c(CNC(=O)c3ccc(Cl)c([N+](=O)[O-])c3)nc3cccnc32)cc1 | ? | nt | i | ? | nt
N#Cc1cccc(OCCCN2CCC(C(O)(c3ccccc3)c3ccccc3)CC2)c1 | ? | nt | nt | 16µM | nt
COc1ccc(NC(=O)c2cccc3c(-c4cnn(C)c4)coc23)cc1 | ? | nt | nt | 23µM | nt
N#C/C(=C/c1ccc(-c2cc(C(=O)O)cc(C(=O)O)c2)o1)c1nc2ccccc2s1 | nt | i | nt | nt | i
CCN(c1ccccc1)c1ncnc2c1cnn2-c1ccc(C)cc1C | 9.2µM | nt | i | 9.2µM | nt
O=C1S/C(=C\c2ccc(N3CCOCC3)o2)C(=O)N1Cc1c(F)cccc1Cl | 7.3µM | ? | i | ? | ?
Cn1nc(C(=O)Nc2c(-c3ccccc3)nc3sccn23)c2ccccc2c1=O | 20.6µM | ? | i | 13µM | 10µM
COc1ccc(/C=N/NC(=O)c2ccn[nH]2)cc1COc1ccc(F)cc1 | 16.4µM | i | i | ? | i
O=[N+]([O-])c1ccc2nc(NN=Cc3ccc(O)cc3)sc2c1 | 29µM | nt | nt | ? | nt
N=C(N)N1Cc2ccccc2C(O)C1 (stereo not given) | nt | i | i | nt | i
CCNC(=O)Nc1ccc(-n2nc(C)c(C(=O)OCC)c2C)nc1 | 18.4µM | i | i | ? | i
CC(=O)c1sc(Nc2cccc(C)c2)nc1C | i | ? | i | i | i
COC(=O)c1cccc(CSc2nc3ccccc3[nH]2)c1 | ? | ? | i | 16.4µM | i
Cn1cc(CNCc2cn(C)nc2-c2ccc(C3CCCCC3)cc2)cn1 | ? | ? | i | 18µM | i
Cc1ccc2nc3c(cc(C(=O)NC4CCCC4)c(=N)n3C3CCCCC3)c(=O)n2c1 | ? | i | nt | ? | i
Cc1cc(C(=O)CN2C(=O)C(=O)N(C)C2=O)c(C)n1-c1cccc(S(=O)(=O)N2CCOCC2)c1 | ? | i | i | i | i
CCn1c(=O)c(=O)n(CC)c2cc(S(=O)(=O)Nc3ccc(C)cc3)ccc21 | i | i | i | i | i
COc1ccc(C2C(=O)N(C3CCCCCC3)CC(=O)N2Cc2ccccc2)cc1OC (stereo not given) | ? | i | i | ? | i
SMILES | DT40 TDP1 CPT | VP16 counter | TDP1 inh | TDP1 cell noCPT | RORgamma inh
O=C(Nc1ccsc1C(=O)O)c1ccc(Cl)cc1 | i | ? | nt | ? | i
C(=N\N1CCN(C2c3ccccc3-c3ccccc32)CC1)/c1ccncc1 | ? | i | i | ? | i
O=C(COC(=O)CC1CC2CCC1C2)Nc1ccc(F)cc1Cl (stereo not given) | i | nt | i | ? | nt
Cc1ccc(S(=O)(=O)Nc2ccc(Nc3nccn4c(-c5cccc(OC(F)(F)F)c5)cnc34)cc2)cc1 | 18µM | nt | nt | 12µM | nt
COc1ccc2[nH]cc(CCNc3nc(-c4ccc(N(C)C)cc4)nc4ccccc34)c2c1 | 14.6µM | ? | nt | 23.1µM | ?
NNc1nnc(-c2ccccc2)c(-c2ccccc2)n1 | 13µM | ? | i | 16µM | 11µM
CC[C@H]1OC(=O)[C@H](C)[C@@H](O[C@H]2C[C@@](C)(OC)[C@@H](O)[C@H](C)O2)[C@H](C)[C@@H](O[C@@H]2O[C@H](C)C[C@H](N(C)C)[C@H]2O)[C@](C)(OC)C[C@@H](C)C(=O)[C@H](C)[C@@H](O)[C@]1(C)O | i | i | i | i | i
COc1ccc(/C=C2\SC(=S)N(CCC(=O)NC3CCCC3)C2=O)cc1OC | ? | i | nt | 16.4µM | i
FC(F)(F)c1ccc(-c2csc(-c3ccno3)n2)cc1 | i | i | i | i | i
CC(C)CC(=O)c1c[nH]c(C(=O)N2CCN(Cc3ccccc3)CC2)c1 | i | i | i | i | i
OC(CSc1ccccc1)CN1CCN(c2ccc(Cl)cc2)CC1 (stereo not given) | ? | nt | nt | 21µM | nt
Cc1cccc(NC(=O)/C(C#N)=C/c2ccc[nH]2)c1C | 11.6µM | i | i | ? | i
CC(C)(O)C#Cc1ccc(C(=O)N2CCCC2C(=O)O)s1 (stereo not given) | i | i | i | i | i
COc1ccc(-n2cnnc2SCc2csc(-c3ccccc3)n2)cc1 | i | i | i | i | i
O=S(=O)(NCc1ccncc1)c1ccc(Br)s1 | 1.84µM | 1.78µM | i | 2.59µM | i
COc1cccc(-c2cnc(C(O)c3ccc(SC)cc3)[nH]2)c1 (stereo not given) | ? | nt | nt | 16µM | nt
CSCCC(NC(=O)c1ccccc1)C(=O)N1CC(C)OC(C)C1 (stereo not given) | i | nt | i | i | nt
CC1=CC(C)(C)NC(=S)N1CCO | i | nt | nt | i | nt
NS(=O)(=O)c1ccc(CCNC(=O)C(=O)Nc2cc3c4c(c2)CC(=O)N4CCC3)cc1 | i | nt | i | i | nt
COc1ccc(Nc2cc(C(=O)NCc3ccccn3)c3ccccc3n2)c(OC)c1 | nt | i | i | nt | i
COc1ccc(NC(=O)CSc2nnc(-c3ccccc3C)n2N)cc1 | 16µM | i | i | 21µM | i
Cc1ccc(SCC(=O)O/N=C(\N)c2ccncc2)cc1 | i | i | i | i | i
Cc1ccc(Nc2cc(-n3cccn3)ncn2)c(C)c1 | ? | i | i | ? | i
Cc1ccc(N2CCN(Cc3nnc(-c4ccccc4F)o3)CC2)c(C)c1 | ? | nt | i | ? | nt
O=C(CCNC(=O)c1ccc(Cl)cc1)Nc1nc2ccccc2[nH]1 | i | nt | i | i | nt
SMILES | DT40 TDP1 CPT | VP16 counter | TDP1 inh | TDP1 cell noCPT | RORgamma inh
Cc1cccc(OCCCC(=O)NCCc2ccccc2)c1 | i | i | i | i | i
O=C1C(C=Nc2ccc(F)cc2)=C(O)c2ccccc21 | i | i | i | i | i
CCCCNC(=O)NCc1cnn(C)c1C | i | i | i | i | i
CC1(C)Cc2cccc(OCC(=O)Nc3cccnc3)c2O1 | i | i | i | ? | i
Cc1ccc(NC(=O)C(c2ccccc2)C2CCCC2)cc1 (stereo not given) | ? | ? | i | ? | ?
COc1cc(N=Nc2c(O)c3ccccc3[nH]c2=O)c(OC)cc1N=Nc1ccccc1 | ? | i | i | 13µM | i
Cc1ccc(Cn2c(CNS(=O)(=O)c3c(C)cc(C)cc3C)nc3cccnc32)cc1 | 16µM | nt | i | ? | nt
COc1ccc(Cn2c(-c3ccc(Br)cc3)c[n+]3ccccc23)cc1 | 1.84µM | i | i | 2.06µM | i
COc1ccc(C(CC(=O)Nc2ccc(F)c(Cl)c2)N2Cc3ccccc3C2=O)cc1OC (stereo not given) | ? | nt | i | 14.6µM | nt
O=C(COC(=O)/C=C/c1ccc(S(=O)(=O)N2CCOCC2)cc1)NCc1ccc(F)cc1 | 3.66µM | i | i | 11.6µM | i
C=CCn1c(SCC(=O)NC(N)=O)nnc1-c1cc2c(s1)CCC(CC)C2 (stereo not given) | i | i | i | ? | ?
CC(C(=O)NCc1ccccc1)n1c(Cc2cc(F)cc(F)c2)nc2ccccc21 (stereo not given) | i | nt | nt | ? | nt

Source: PubChem
